Experimental data published in ChEMBL document CHEMBL1961873, “Compounds: GSK PKIS; Assays: Nanosyn kinase panel” (2012).

biological target: Macrophage-stimulating protein receptor (Homo sapiens) (UniProt Q04912); conditions: at 1 µM
Sequence (Q04912 25-304 limits assumed): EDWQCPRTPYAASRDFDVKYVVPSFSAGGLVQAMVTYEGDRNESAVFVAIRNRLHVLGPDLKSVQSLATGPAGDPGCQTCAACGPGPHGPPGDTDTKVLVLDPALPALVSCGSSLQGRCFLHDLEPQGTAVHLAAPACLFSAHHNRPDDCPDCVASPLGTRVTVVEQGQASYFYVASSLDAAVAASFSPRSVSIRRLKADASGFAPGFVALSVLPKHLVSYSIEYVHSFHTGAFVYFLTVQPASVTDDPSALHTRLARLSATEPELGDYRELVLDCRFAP
Sequence (Q04912 310-1400 limits assumed): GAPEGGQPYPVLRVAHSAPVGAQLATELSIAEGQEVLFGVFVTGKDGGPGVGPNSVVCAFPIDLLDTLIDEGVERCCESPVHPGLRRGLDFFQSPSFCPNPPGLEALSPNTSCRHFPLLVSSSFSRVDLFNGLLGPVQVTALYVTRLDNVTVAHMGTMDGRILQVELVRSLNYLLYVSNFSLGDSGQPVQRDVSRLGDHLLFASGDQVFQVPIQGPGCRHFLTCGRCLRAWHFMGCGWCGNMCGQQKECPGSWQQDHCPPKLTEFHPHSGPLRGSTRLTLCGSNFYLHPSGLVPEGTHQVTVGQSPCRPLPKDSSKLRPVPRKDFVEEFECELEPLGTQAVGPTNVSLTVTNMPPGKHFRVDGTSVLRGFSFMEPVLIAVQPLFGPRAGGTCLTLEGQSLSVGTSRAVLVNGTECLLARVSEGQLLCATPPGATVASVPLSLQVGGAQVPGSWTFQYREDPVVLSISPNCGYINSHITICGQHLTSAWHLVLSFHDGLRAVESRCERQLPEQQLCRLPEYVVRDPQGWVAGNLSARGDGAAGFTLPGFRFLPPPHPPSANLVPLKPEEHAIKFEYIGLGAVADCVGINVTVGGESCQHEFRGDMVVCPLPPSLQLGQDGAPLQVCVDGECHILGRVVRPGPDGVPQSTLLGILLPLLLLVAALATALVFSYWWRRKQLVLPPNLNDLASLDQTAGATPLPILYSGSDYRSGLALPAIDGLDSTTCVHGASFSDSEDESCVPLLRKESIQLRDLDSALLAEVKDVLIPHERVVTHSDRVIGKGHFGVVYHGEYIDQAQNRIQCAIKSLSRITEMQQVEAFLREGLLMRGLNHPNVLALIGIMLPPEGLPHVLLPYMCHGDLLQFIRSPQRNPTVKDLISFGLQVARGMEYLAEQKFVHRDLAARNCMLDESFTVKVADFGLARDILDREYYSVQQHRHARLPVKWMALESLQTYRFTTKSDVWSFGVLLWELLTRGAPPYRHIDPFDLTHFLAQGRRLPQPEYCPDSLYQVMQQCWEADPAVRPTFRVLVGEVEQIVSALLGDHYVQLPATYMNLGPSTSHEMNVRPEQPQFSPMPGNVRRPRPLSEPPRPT

Row | Structure (SMILES) | inhibition [%]
1 | COc1cc2ncnc(Nc3ccc(C)c(O)c3)c2cc1OC | 2.44
2 | Cc1cc(-c2ccccn2)cc(C)c1/C=C/c1cncc(-c2nn[nH]n2)c1 | 3.94
3 | CC(C)c1ccc2c(c1)NC(=O)/C2=N/Nc1ccc(S(N)(=O)=O)cc1 | -1.8
4 | CCn1c(-c2nonc2N)nc2ccc(F)cc21 | 6.19
5 | CN(c1ccc(NC(=O)Nc2ccc(OC(F)(F)F)cc2)cc1)c1ccnc(Nc2cccc(S(N)(=O)=O)c2)n1 | 90.5
6 | c1ccc(Nc2ncc(-c3ccccc3)o2)cc1 | 9.16
7 | CCOc1nccc2c1nc(-c1nonc1N)n2CC | 5.31
8 | COc1cccc(-n2ncc3c(N/N=C/c4ccc(S(C)(=O)=O)cc4)ncnc32)c1 | 44.3
9 | Cc1ccc2c(-c3ccnc(Nc4cccc(C(F)(F)F)c4)n3)c(-c3ccccc3)nn2n1 | 13.6
10 | NS(=O)(=O)c1cccc(Nc2cc(-c3ccc(F)cc3)n[nH]2)c1 | 8.51
11 | CCCN1CCCC(c2ccc(Nc3nc(Nc4cc(F)ccc4C(N)=O)c4cc[nH]c4n3)c(OC)c2)C1 (stereo not given) | 13.1
12 | c1ccc(Cc2nc3ccc(Nc4ncnc5ccccc45)cc3[nH]2)cc1 | 5.82
13 | CN1CCN(C(=O)c2ccc(NC(=O)Nc3ccc(N(C)c4ccnc(Nc5ccc(CS(C)(=O)=O)cc5)n4)cc3)cc2)CC1 | 58.6
14 | N#Cc1cccc(Nc2nccc(-c3cnn4ncccc34)n2)c1 | 15.6
15 | Nc1nccc(-c2c(-c3ccc(F)cc3)ncn2CCCN2CCOCC2)n1 | 2.17
16 | COc1cc(/C=N/Nc2ncnc3c2cnn3C(C)C)ccc1O | 17.9

Row | Structure (SMILES) | inhibition [%]
17 | O=C(Nc1ccc(Oc2ccc3[nH]c(NC(=O)c4ccco4)nc3c2)cc1)Nc1cc(C(F)(F)F)ccc1F | 17.2
18 | Cc1ccc(Nc2ccnc(Nc3cccc(C(N)=O)c3)n2)cc1O | 13.3
19 | COC(=O)c1cncc(/C=C/c2c(C)cc(O)cc2C)c1 | 7.09
20 | Cc1cc(O)cc(C)c1/C=C/c1cncc(C(=O)N(C)C)c1 | 11
21 | NC(=O)c1cccc(Nc2nccc(Nc3cccc(F)c3)n2)c1 | 5.75
22 | COc1cc2ncnc(Nc3ccc4c(cnn4Cc4ccccc4)c3)c2cc1OC | 2.02
23 | Nc1nccc(C#Cc2cncnc2Nc2ccc(OCc3cccc(F)c3)c(Cl)c2)n1 | 9.09
24 | COC(=O)Nc1nc2cc(Oc3ccc(NC(=O)Nc4cccc(Br)c4)cc3)ccc2[nH]1 | 2.5
25 | O=C1Nc2ccccc2/C1=C/Nc1ccc2[nH]c(=O)[nH]c2c1 | 10.9
26 | NS(=O)(=O)c1ccc(Nc2cc(-c3cccc(O)c3)n[nH]2)cc1 | 0.78
27 | COc1cc2ncn(-c3cc(OCc4ccccc4S(C)(=O)=O)c(C#N)s3)c2cc1OC | 8.3
28 | CC(C)c1ccc(Nc2nccc(-c3cnn4ncccc34)n2)cc1 | 16.8
29 | FC(F)(F)c1ccc(-c2nn3ncccc3c2-c2ccnc(Nc3ccc4c(c3)OCCO4)n2)cc1 | 0.63
30 | Nc1ccc(C#Cc2cncnc2Nc2ccc(OCc3cccc(F)c3)c(Cl)c2)cc1 | 1.71
31 | Cc1ccc(O)cc1Nc1ccnc2ccc(S(C)(=O)=O)cc12 | 6.07
32 | NS(=O)(=O)c1ccc(NC=C2C(=O)Nc3ccc4ncsc4c32)cc1 | 56.3

biological target: Proto-oncogene tyrosine-protein kinase ROS (Homo sapiens) (UniProt P08922); conditions: at 0.1 µM
Sequence (P08922 whole entry): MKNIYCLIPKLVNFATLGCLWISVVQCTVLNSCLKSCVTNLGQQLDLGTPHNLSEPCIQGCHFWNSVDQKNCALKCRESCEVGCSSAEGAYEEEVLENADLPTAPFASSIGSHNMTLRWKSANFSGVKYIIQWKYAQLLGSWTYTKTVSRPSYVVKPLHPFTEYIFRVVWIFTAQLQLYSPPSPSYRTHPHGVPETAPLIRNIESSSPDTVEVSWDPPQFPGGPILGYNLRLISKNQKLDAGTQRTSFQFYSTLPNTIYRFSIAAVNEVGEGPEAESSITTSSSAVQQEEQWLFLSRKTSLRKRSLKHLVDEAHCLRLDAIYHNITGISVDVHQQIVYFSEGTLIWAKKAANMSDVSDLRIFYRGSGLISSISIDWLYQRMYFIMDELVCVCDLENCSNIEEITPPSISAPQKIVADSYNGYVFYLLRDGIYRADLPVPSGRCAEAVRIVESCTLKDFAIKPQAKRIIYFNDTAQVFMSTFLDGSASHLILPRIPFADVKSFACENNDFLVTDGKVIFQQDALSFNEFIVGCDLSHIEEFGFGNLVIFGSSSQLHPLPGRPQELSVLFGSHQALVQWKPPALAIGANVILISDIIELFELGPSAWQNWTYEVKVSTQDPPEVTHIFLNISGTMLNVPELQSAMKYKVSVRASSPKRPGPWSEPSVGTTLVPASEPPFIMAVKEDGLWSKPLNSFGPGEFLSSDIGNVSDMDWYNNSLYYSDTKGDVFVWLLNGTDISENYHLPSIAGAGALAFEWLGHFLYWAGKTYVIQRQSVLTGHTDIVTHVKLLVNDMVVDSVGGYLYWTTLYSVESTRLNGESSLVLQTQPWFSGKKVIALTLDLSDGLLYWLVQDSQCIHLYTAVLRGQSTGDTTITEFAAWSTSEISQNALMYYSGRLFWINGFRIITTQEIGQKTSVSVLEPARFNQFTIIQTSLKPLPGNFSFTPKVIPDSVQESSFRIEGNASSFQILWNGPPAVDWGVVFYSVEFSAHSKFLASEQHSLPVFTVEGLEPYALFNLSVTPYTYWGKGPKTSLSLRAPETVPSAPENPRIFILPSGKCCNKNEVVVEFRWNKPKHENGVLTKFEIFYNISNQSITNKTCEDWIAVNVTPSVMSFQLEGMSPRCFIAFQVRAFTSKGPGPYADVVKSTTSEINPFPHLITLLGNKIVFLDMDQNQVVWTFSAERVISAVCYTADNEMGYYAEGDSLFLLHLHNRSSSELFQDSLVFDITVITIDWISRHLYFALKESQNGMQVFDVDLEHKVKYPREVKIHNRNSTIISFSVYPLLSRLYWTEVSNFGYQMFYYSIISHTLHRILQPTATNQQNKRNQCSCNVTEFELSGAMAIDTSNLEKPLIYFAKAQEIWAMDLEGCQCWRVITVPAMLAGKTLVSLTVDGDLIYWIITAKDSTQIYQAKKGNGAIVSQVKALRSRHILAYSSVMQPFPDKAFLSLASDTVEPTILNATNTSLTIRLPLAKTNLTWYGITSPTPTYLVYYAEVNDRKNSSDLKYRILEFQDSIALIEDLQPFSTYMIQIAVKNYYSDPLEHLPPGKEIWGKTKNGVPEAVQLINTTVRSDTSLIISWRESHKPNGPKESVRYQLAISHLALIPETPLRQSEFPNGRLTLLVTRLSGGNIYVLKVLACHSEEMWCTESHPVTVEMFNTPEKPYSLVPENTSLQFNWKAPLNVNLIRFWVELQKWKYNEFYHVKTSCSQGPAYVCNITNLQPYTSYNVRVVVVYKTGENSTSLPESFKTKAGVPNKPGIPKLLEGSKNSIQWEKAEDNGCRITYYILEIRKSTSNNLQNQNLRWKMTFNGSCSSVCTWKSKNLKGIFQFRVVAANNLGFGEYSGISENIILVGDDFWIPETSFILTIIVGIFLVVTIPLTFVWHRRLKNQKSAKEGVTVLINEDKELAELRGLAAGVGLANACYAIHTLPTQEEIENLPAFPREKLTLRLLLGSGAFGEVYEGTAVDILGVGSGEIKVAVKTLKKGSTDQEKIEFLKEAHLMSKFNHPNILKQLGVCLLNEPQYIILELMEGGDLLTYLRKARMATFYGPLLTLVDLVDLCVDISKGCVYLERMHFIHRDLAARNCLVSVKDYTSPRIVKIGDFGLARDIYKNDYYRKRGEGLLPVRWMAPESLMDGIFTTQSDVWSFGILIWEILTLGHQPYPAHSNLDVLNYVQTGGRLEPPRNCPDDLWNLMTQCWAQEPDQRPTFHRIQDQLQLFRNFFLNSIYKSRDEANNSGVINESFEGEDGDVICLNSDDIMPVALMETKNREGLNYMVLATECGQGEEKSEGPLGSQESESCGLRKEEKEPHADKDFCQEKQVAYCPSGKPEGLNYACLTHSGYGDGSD

Row | Structure (SMILES) | inhibition [%]
33 | COc1cc2ncnc(Nc3ccc(C)c(O)c3)c2cc1OC | 1.94
34 | Cc1cc(-c2ccccn2)cc(C)c1/C=C/c1cncc(-c2nn[nH]n2)c1 | 9.51
35 | CC(C)c1ccc2c(c1)NC(=O)/C2=N/Nc1ccc(S(N)(=O)=O)cc1 | 0.66
36 | CCn1c(-c2nonc2N)nc2ccc(F)cc21 | 5.7
37 | CN(c1ccc(NC(=O)Nc2ccc(OC(F)(F)F)cc2)cc1)c1ccnc(Nc2cccc(S(N)(=O)=O)c2)n1 | 15.2
38 | c1ccc(Nc2ncc(-c3ccccc3)o2)cc1 | 7.47
39 | CCOc1nccc2c1nc(-c1nonc1N)n2CC | 5.15
40 | COc1cccc(-n2ncc3c(N/N=C/c4ccc(S(C)(=O)=O)cc4)ncnc32)c1 | 7.29
41 | Cc1ccc2c(-c3ccnc(Nc4cccc(C(F)(F)F)c4)n3)c(-c3ccccc3)nn2n1 | 7.31
42 | NS(=O)(=O)c1cccc(Nc2cc(-c3ccc(F)cc3)n[nH]2)c1 | 4.34
43 | CCCN1CCCC(c2ccc(Nc3nc(Nc4cc(F)ccc4C(N)=O)c4cc[nH]c4n3)c(OC)c2)C1 (stereo not given) | 63.8
44 | c1ccc(Cc2nc3ccc(Nc4ncnc5ccccc45)cc3[nH]2)cc1 | 4.22
45 | CN1CCN(C(=O)c2ccc(NC(=O)Nc3ccc(N(C)c4ccnc(Nc5ccc(CS(C)(=O)=O)cc5)n4)cc3)cc2)CC1 | 14.6
46 | N#Cc1cccc(Nc2nccc(-c3cnn4ncccc34)n2)c1 | 32.1
47 | Nc1nccc(-c2c(-c3ccc(F)cc3)ncn2CCCN2CCOCC2)n1 | 5.06
48 | COc1cc(/C=N/Nc2ncnc3c2cnn3C(C)C)ccc1O | 11.9
49 | O=C(Nc1ccc(Oc2ccc3[nH]c(NC(=O)c4ccco4)nc3c2)cc1)Nc1cc(C(F)(F)F)ccc1F | 0.05

Row | Structure (SMILES) | inhibition [%]
50 | Cc1ccc(Nc2ccnc(Nc3cccc(C(N)=O)c3)n2)cc1O | 17.4
51 | Cc1cc(O)cc(C)c1/C=C/c1cncc(C(=O)N(C)C)c1 | 3.04
52 | NC(=O)c1cccc(Nc2nccc(Nc3cccc(F)c3)n2)c1 | 18.8
53 | COc1cc2ncnc(Nc3ccc4c(cnn4Cc4ccccc4)c3)c2cc1OC | 6.51
54 | CCn1c(-c2nonc2N)nc2c(C#CC(C)(C)O)nc(OCCNC)cc21 | 6.88
55 | Nc1nccc(C#Cc2cncnc2Nc2ccc(OCc3cccc(F)c3)c(Cl)c2)n1 | 7.35
56 | COC(=O)Nc1nc2cc(Oc3ccc(NC(=O)Nc4cccc(Br)c4)cc3)ccc2[nH]1 | 4.26
57 | O=C1Nc2ccccc2/C1=C/Nc1ccc2[nH]c(=O)[nH]c2c1 | 3.89
58 | NS(=O)(=O)c1ccc(Nc2cc(-c3cccc(O)c3)n[nH]2)cc1 | 6.66
59 | COc1cc2ncn(-c3cc(OCc4ccccc4S(C)(=O)=O)c(C#N)s3)c2cc1OC | 27.4
60 | CC(C)c1ccc(Nc2nccc(-c3cnn4ncccc34)n2)cc1 | 19.2
61 | NS(=O)(=O)c1ccc(N/N=C2\C(=O)Nc3ccc(Cl)cc32)cc1 | 4.68
62 | FC(F)(F)c1ccc(-c2nn3ncccc3c2-c2ccnc(Nc3ccc4c(c3)OCCO4)n2)cc1 | 7.87
63 | Nc1ccc(C#Cc2cncnc2Nc2ccc(OCc3cccc(F)c3)c(Cl)c2)cc1 | 1.61
64 | Cc1ccc(O)cc1Nc1ccnc2ccc(S(C)(=O)=O)cc12 | 5.41
65 | NS(=O)(=O)c1ccc(NC=C2C(=O)Nc3ccc4ncsc4c32)cc1 | 17.3
